SMILES strings stand for the structures. The source made the active and inactive calls.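 How the source made its calls: active means relative FRET score above 0.01, or acceptor fluorescence over 30% below the sample-well median; inactive means the rest.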

The values below come from PubChem BioAssay AID837 (The Scripps Research Institute Molecular Screening Center, 2007).

For this experiment, the target named is Protein Rev (Human immunodeficiency virus type 1 group M subtype B (isolate WMJ22)) (UniProt P05866). As to the kind of experiment: disruptors of Rev peptide-RRE RNA complex – biochemical, FRET, acceptor and relative FRET calls, confirmation (AID 837).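 Further: relative FRET combines rise in Cy5 acceptor with fall in fluorescein donor.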 Particulars: Fl-Rev peptide / Cy5-RRE RNA FRET, 1536-well; at 8 µM.
Sequence of Protein Rev (Human immunodeficiency virus type 1 group M subtype B (isolate WMJ22)) (P05866 whole entry, looked up): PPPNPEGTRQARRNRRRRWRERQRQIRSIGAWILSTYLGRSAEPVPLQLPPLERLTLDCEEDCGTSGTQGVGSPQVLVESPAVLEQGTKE
As to `CC(C(=O)O)N1C(=O)/C(=C/C=C/c2ccco2)SC1=S` (stereo not given), the outcome was “inactive; quenches the donor”.
For `Cc1ccc2nc(NC(=O)c3ccc(Cl)s3)sc2c1`, the outcome was inactive.
For `CCOC(=O)c1cn2nc(-c3ccc(OCC)cc3)cc2nc1C1CCN(C(=O)OC(C)(C)C)CC1`, the outcome was inactive.
For the compound `O=C(NCc1cccs1)c1cc2c(s1)CCCC2`, the call was inactive.
In the case of `COc1ccc(C2N=C(N)N=C(N)N2c2ccc(C)cc2)cc1` (stereo not given), the call was active.
As to `Cc1nc(Nc2ccncc2)c2oc3ccccc3c2n1`, the call was active.
Take `C[n+]1c2n(c3ccccc31)N=C(c1ccc(Cl)cc1)CS2`: the result was active.
`CNCCCOc1ccc(C(C)(C)c2ccccc2)cc1`: the result was active.
In the case of `O=C(O)c1ccc2c(c1)[C@@H]1C=CC[C@@H]1[C@H](c1ccccn1)N2`, the outcome was “inactive; quenches the donor”.
For the compound `CCOc1ccc(C(O)Cn2c(=N)n(CCN3CCCCC3)c3ccccc32)cc1` (stereo not given), the outcome was inactive.
Consider `Cc1nc(NC(=O)c2ccc(Br)o2)sc1C`, for which the compound was classed as inactive.
Regarding `O=C(N/N=C/c1cccc(F)c1)c1cc(-c2ccco2)nc2ccccc12`, the outcome is “active; quenches the donor”.
In the case of `Cc1cc(-c2nc3c4c5c(sc4[nH]c(=O)n3n2)CCC5)c(C)o1`, the compound was called inactive.
For `OC(COc1ccc2cc(Br)ccc2c1)CN1CCCC1` (stereo not given) the value was “inactive”; for `CN1CCc2c(sc3c2C(=O)NC(c2cn(Cc4ccccc4)c4ccccc24)N3)C1` (stereo not given), “inactive”; for `N=c1n(CCO)c2ccccc2n1Cc1ccccc1Cl`, “inactive”.
`CCN(CC)CCCOc1ccc(C)cc1Br`: the result was inactive.
In the case of `CC12Cc3ccc4ccccc4c3C=C1C[N+](C)(C)C2` (stereo not given), the call was inactive.
For the compound `O=C(NCCCO)Nc1ccc2nc(-c3ccco3)c(-c3ccco3)nc2c1`, the compound was called inactive.
Regarding `O=C(N/N=C/c1ccc(F)cc1)c1cc(-c2ccco2)nc2ccccc12`, the outcome was “active; quenches the donor”.
